Data taken from PubChem BioAssay (NCATS).
Several values for one entry are separate records, joined by “and”; a condition that tells them apart may be missing. Equal values may be shown once. Records with an inconclusive call do not appear. Activity calls are given as the source filed them. The call rests on the fitted dose curve; in most records, active means well fitted activation curve with a large enough effect; inconclusive means small, poorly fitted or top-dose-only effect; inactive means no such curve, though single readings can be large or run the other way.

Target: Cellular tumor antigen p53 (Homo sapiens) (UniProt P04637)
Sequence (P04637 whole entry, looked up): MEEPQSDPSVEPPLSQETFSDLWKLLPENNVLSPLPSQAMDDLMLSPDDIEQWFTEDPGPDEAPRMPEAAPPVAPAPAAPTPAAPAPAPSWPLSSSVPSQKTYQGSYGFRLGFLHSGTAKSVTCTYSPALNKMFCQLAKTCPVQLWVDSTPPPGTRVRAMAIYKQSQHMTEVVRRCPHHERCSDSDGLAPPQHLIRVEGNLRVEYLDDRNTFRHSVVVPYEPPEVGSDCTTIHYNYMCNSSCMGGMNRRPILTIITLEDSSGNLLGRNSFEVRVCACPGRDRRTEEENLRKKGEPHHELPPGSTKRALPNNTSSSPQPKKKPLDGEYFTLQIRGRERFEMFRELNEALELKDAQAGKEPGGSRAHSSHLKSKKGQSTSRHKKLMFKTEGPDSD
Test: Primary qHTS for small molecule compounds that upregulate eGFP-tagged delta133p53alpha (in N-terminal) cells. (AID 2060322); further: nearly all actives have a fitted effect of over 75% in size;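 on activation: cells pre-induced with doxycycline then dosed without doxycycline; series mostly up to about 56 µM; 0% = DMSO vehicle and 100% = reference activator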
Details: NCI-H358 eGFP-delta133p53alpha fluorescence, 24 h; activation: active compounds read high
From the text: Assay Development and Screening Technology
National Center for Advancing Translational Sciences (NCATS),
National Institute of Health (NIH), Rockville, Maryland
Cellular senescence (CS) is one of the hallmarks of aging and age-related diseases. Senescent cells are characterized by an irreversible growth arrest, an increase in senescence-associated beta-galactosidase (SA-beta-gal) activity and p16INK4a expression, an activation of the DNA damage response pathways, and the emergence of a senescence-associated secretory phenotype (SASP).
Delta133p53alpha, a human/primate-specific p53 protein isoform, delays or inhibits the induction of CS and SASP in various types of human cells, including progeria-derived fibroblasts, primary normal astrocytes, and CD8+ T lymphocytes. Induction of delta133p53alpha with small molecule compounds may provide therapeutic opportunities for inhibition of senescence/SASP-associated pathologies in progeria syndromes, astrocyte-mediated neuroprotection in neurodegenerative diseases, and possibly prevention and treatment of a wider range of senescence- and aging-associated diseases.
Here we report the development and validation of a cell-based quantitative high throughput screening (qHTS) assay in 1,536-well format. This qHTS assay uses the NCI-H358 cell line with doxycycline-inducible expression of enhanced green fluorescent protein (eGFP)-tagged delta133p53alpha, which allows efficient and highly quantitative measurement of the protein levels.
PROTOCOL TABLE (as described by Inglese J, Shamu CE and Guy RK. 2007)
SEQUENCE No. (e.g., 1, 2, 3, etc.); […] (e.g., Cells, Incubation, Reagent, etc.); VALUE; DESCRIPTION.
1; Cells; 4uL; 800 doxycycline treated cells / well in doxycycline-free media, 1536-well black, clear-bottom low base Aurora microplates.
2; Compounds; 23 nL; Kalypsis pin tool (Wako) equipped with 1536-well pin heads, 5-azacytidine positive control.
3; Incubation; 24 hr; 37C, 5% CO2; 95% relative humidity.
4; Aspiration; 1x; BioTek EL406 washer dispenser (Agilent).
5; Fixing; 3.5% paraformaldehyde, BioTek EL406 washer dispenser (Agilent).
6; Washing; 1x PBS; BioTek EL406 washer dispenser (Agilent).
7; Nuclei staining; 1:1000 dilution of Hoechst 33342 (Thermofisher), BioTek EL406 washer dispenser (Agilent).
8; Incubation; 20 min; in the dark at room temperature.
9; Washing; 2x, 1x PBS (ThermoFisher), BioTek EL406 washer dispenser (Agilent).
10; Reagent; 10 uL; 1x PBS per well, sealed with clear adhesive tape.
NOTES (numbers refer to sequence numbers above).
1. NCI-H358 cells expressing eGFP-tagged delta133p53alpha were grown in T75 culture flasks and treated with doxycycline for 24h, at 10 ng/ml for eGFP-D133p53a cells (N-terminal cell) and 100 ng/ml for D133p53a-eGFP cells (C-terminal cells). Cells were trypsinized, counted using a Counted 3 Automated Cell Counter (Thermo Fisher), and diluted to a concentration of 200,000 cells/ml. A Multidrop Combi Reagent Dispenser (ThermoFisher) was used to dispense 800 cells/well in […] of doxycycline-free media, into 1536-well black/clear bottom low base plates (AuroraMicroplates).
2. After plating cells, 23 nl of compound library, DMSO vehicle control or positive control (5-azacytidine) were transferred by Pin Tool (Wako). The plate map layout was the same for each plate: (column 1) non-doxycycline treated cells + DMSO vehicle control; (column 2) doxycycline treated cells + DMSO vehicle control baseline; (column 3) doxycycline treated cells + positive control 57.5 uM final concentration 5-azacytidine; (column 4) doxycycline treated cells + serial dilution of 5-azacytidine, 16-point 1:2 titration spanning 1.8 nM to […] final concentration; (columns 5-48) doxycycline treated cells + titration of library compounds.
3. Cells were incubated at 37 °C, 5 % CO2, 95% RH with breathable metal lid for 24h.
4-10. […] After two washes, 10 ul of 1X PBS (Thermo Fisher) was dispensed to each well. Clear adhesive plate seals (VWR) were applied and plates stored at 4 °C.
11. […]
Potency means the concentration at half of the fitted maximal effect.

| Compound | activation | Potency |
| --- | --- | --- |
| CC(=O)N1C[C@H](O)C[C@H]1C(=O)O | 14.2% (inactive) | – |
| OCCc1ccc(O[C@@H]2O[C@H](CO)[C@@H](O)[C@H](O)[C@H]2O)cc1 | -7.14% (inactive) | – |
| C=CCc1ccc(O)c(OC)c1 | 15.1% (inactive) | – |
| NC(=NCCCCCCN=C(N)N=C(N)Nc1ccc(Cl)cc1)N=C(N)Nc1ccc(Cl)cc1 | 19.1% (inactive) | – |
| CC/C=C/C=C/C1(C)OC(CC(CO)OC)=CC1=O (stereo not given) | 1.79% (inactive) | – |
| COc1ccc(NC(=O)c2ccc(-c3ccc(-c4nnc(C)o4)cc3C)cc2)cc1N1CCN(C)CC1 | -6.21% (inactive) | – |
| CCCCc1nc(Cl)c(CO)n1Cc1ccc(-c2ccccc2-c2nnn[nH]2)cc1 | -18.1% (inactive) | – |
| CNNCc1ccc(C(=O)NC(C)C)cc1 | -0.837% (inactive) | – |
| COC(=O)N(C)c1c(N)nc(-c2nn(Cc3ccccc3F)c3ncccc23)nc1N | -15.8% (inactive) | – |
| C/C=C1\[C@H](O[C@@H]2O[C@H](CO)[C@@H](O)[C@H](O)[C@H]2O)OC=C(C(=O)OC)[C@H]1CC(=O)OC | 4.46% (inactive) | – |
| NC(=O)c1cccc(-c2cc(OC(=O)NC3CCCCC3)ccc2O)c1 | 7% (inactive) | – |
| Nc1ncnc2c1ncn2CCNCCCCCO | -0.333% (inactive) | – |
| COC(=O)C(Cc1ccccc1)NC(=O)c1ccccc1 (stereo not given) | 6.87% (inactive) | – |
| CCC1OC(=O)C(C)CC(C)C(=O)/C(C)=C/C(C)C(=O)/C=C/C1(C)O (stereo not given) | 3.05% (inactive) | – |
| FC(F)(F)Oc1ccc(-c2ccc3nnc(C(F)(F)F)n3c2)cc1 | -3.34% (inactive) | – |
| CC(C)(C)c1cnc(CSc2cnc(NC(=O)C3CCNCC3)s2)o1 | – | 0.968 µM (active) |
| CC(C)(C)NCC(O)COc1cccc2c1C[C@H](O)[C@H](O)C2 (stereo not given in full) | 0% (inactive) | – |
| C[C@H](Cc1ccc(O)c(O)c1)[C@@H](C)Cc1ccc(O)c(O)c1 | 8.19% (inactive) | – |
| Nc1nonc1C(=Nc1ccc(F)c(Cl)c1)NO | -6.33% (inactive) | – |
| CC(C)CNCc1ccc(-c2ccccc2S(=O)(=O)N2CCCC2)cc1 | 11.7% (inactive) | – |

| Compound | activation | Potency |
| --- | --- | --- |
| Nc1ncnc(Nc2ccccc2)n1 | -16.7% (inactive) | – |
| Nc1nc(Cl)nc2c1ncn2[C@@H]1O[C@H](CO)[C@@H](O)[C@@H]1F | -10.7% (inactive) | – |
| O=C(O)c1ccccc1C(=O)Nc1ccc(S(=O)(=O)Nc2nccs2)cc1 | 8.47% (inactive) | – |
| NC(=NCc1ccccc1)NC(=O)c1nc(Cl)c(N)nc1N | 0.24% (inactive) and 2.72% (inactive) | – |
| O=C1NC(=O)C(c2c[nH]c3ccccc23)=C1c1c[nH]c2ccccc12 | – | 27.3 µM (active) |
| CC(=O)Nc1cccc(-n2c(=O)n(C3CC3)c(=O)c3c(Nc4ccc(I)cc4F)n(C)c(=O)c(C)c32)c1 | -5.24% (inactive) and -3.57% (inactive) | – |
| NS(=O)(=O)c1ccc(N2N=C(c3ccccc3)CC2c2ccccc2)cc1 (stereo not given) | -18.6% (inactive) | – |
| C/C=C(\C)C(=O)O[C@H]1C=CC(=O)O[C@H]1/C=C/[C@@H](O)[C@H](C)O | – | 26.9 µM (active) |
| CC1(C)CC[C@]2(C(=O)O[C@@H]3O[C@H](CO)[C@@H](O)[C@H](O)[C@H]3O)CC[C@]3(C)C(=CCC4[C@@]5(C)CC[C@H](O[C@@H]6O[C@H](C(=O)O)[C@@H](O)[C@H](O)[C@H]6O)C(C)(C)C5CC[C@]43C)C2C1 (stereo not given in full) | -0.893% (inactive) | – |
| O=C(OCc1cccc(O)c1O[C@@H]1O[C@H](CO)[C@@H](O)[C@H](O)[C@H]1O)C1(O)C(=O)C2C=CC1C1C=CC(=O)C(O)(C(=O)OCc3cccc(O)c3O[C@@H]3O[C@H](CO)[C@@H](O)[C@H](O)[C@H]3O)C21 (stereo not given in full) | -29.8% (inactive) | – |
| CNC1CCC(N(Cc2cccc(-c3ccncc3)c2)C(=O)c2sc3c(F)ccc(F)c3c2Cl)CC1 (stereo not given) | 21.5% (inactive) | – |
| C/C(=C\CCC(C)C1=CCC2(C)OC3=C(CC12)C(=O)C(O)CC3)CO (stereo not given) | 25.2% (inactive) | – |
| CC(C)C(C#N)O[C@@H]1O[C@H](CO[C@@H]2OC[C@](O)(CO)[C@H]2O)[C@@H](O)[C@H](O)[C@H]1O (stereo not given in full) | 6.87% (inactive) | – |
| COc1cccc(OC)c1-c1cc(C(=O)N[C@@H](CC(C)C)C(=O)O)nn1-c1ccnc2cc(Cl)ccc12 | 15.8% (inactive) | – |
| CS(=O)(=O)c1ccc([C@@H](O)[C@@H](CO)NC(=O)C(Cl)Cl)cc1 | 15.3% (inactive) and 17.8% (inactive) | – |
| CCOCc1cc(OC)c(-c2ccc(C[C@H](NC(=O)c3c(F)cccc3F)C(=O)O)cc2)c(OC)c1 | -5.67% (inactive) | – |
| O=C(NCc1ccccc1)[C@H](Cc1ccccc1)NC(=O)[C@@H]1O[C@@H]1C(=O)NCCc1ccc(O)cc1 | 16.6% (inactive) | – |
| Cc1cccc(N(C)C(=S)Oc2ccc3c(c2)C2CCC3C2)c1 (stereo not given) | -15.1% (inactive) | – |
| C=C1CCCC2(C)CCC(C(C)(C)OC3OC(C)C(O)C(O)C3OC(=O)/C(C)=C\C)CC12 (stereo not given) | -19.8% (inactive) | – |
| CNc1nc(Cc2ccccc2)nc2c1CCNC[C@@H]2C | 19% (inactive) | – |
